# NPC1 prom act = activates the NPC1 promoter | hit rate 2.4% among 320,000 | Huh7 NPC1 promoter luciferase reporter, 24 h | AID 485313 | Potency, µM (series often up to 9.22 µM), inactives show top-dose activation, hits mostly activators; further: % of control where 0% means no effect; nearly all actives have a fitted effect of over 60% in size
#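 Huh7 reporter cells (NPC1 promoter driving luciferase) are dosed with compound for 24 h at 37 °C, 5% CO2; luciferase detection reagent is then added and luminescence measured after 10 min at ambient temperature.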
# ELG1 genotoxic = inducers of genotoxicity in HEK293T ELG1-luciferase cells; HEK293T ELG1-luciferase reporter, luminescence, 16 h; Potency, µM (top dose mostly 46 µM), inactives show top-dose activity change, positive = activation, hits mostly activators; hit rate 1.3% among 330,000; AID 504466; further: % of control where 0% means no effect; nearly all actives have a fitted effect of over 60% in size
#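 ELG1-luciferase HEK293T cells, 2,000/well; compound pinned in; 16 hr, 37 °C, 5% CO2; ONE-Glo, 30 min RT; luminescence on CCD imager.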
# FLuc modulator = inhibits or activates purified firefly luciferase, miR-21 counter-screen. hit rate 6.9% among 360,000. P08659. Potency, µM (highest dose often 57.5 µM), without a hit: at the top dose activity change, negative = inhibition, usual class: inhibitors. purified FLuc, Km substrates, luminescence inhibition;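 further: plate controls were vehicle for no effect and reference inhibitor for full effect; nearly all actives have a fitted effect of over 55% in size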
# Target sequence (P08659 whole entry, looked up): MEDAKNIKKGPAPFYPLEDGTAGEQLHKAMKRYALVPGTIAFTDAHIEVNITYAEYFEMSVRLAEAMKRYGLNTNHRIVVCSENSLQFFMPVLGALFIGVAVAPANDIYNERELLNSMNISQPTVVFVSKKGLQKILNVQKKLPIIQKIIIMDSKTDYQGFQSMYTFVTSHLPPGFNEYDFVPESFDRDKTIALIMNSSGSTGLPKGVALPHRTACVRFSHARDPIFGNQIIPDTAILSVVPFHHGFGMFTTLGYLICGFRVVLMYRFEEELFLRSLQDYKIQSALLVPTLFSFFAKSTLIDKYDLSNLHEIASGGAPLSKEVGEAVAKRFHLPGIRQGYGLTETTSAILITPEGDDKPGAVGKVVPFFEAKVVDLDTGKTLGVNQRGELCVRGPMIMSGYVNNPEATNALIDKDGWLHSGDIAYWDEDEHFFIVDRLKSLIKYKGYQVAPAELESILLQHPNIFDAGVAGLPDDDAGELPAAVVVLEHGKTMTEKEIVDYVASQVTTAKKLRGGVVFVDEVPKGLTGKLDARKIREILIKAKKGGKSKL
#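 Biochemical qHTS of compounds, final roughly 60 µM downward over six points, against 10 nM purified firefly luciferase using Km concentrations of substrates (10 uM D-luciferin, 10 uM ATP) in Tris acetate pH 7.5 buffer; luminescence output.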
# SMN2 splice enh = SMN2 splice variant enhancement | HEK293 SMN2-luciferase splicing reporter, luminescence, 30-36 h | Potency, µM (titrated, usually from 46.1 µM), for the others: at the top dose activity change, positive = activation, usual class: activators | hit rate 2.8% among 210,000 | AID 1458; further: % of control where 0% means no effect; nearly all actives have a fitted effect of over 55% in size
#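 HEK293 cells carry an SMN2 minigene-luciferase reporter in which exon 7 inclusion puts luciferase in frame. Cells were seeded at 2000 cells/well, attached for 10-12 hours, then exposed to compounds for 30-36 hours at 37C before ONE-Glo luminescence.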
# Rab9 prom act = activators of Rab9 promoter. Potency, µM (series often up to 9.22 µM), inactives show at the top dose activation, negative = inhibition, actives largely listed as activators. Huh7 Rab9 promoter-luciferase reporter, luminescence, 24 h. hit rate 2.8% among 320,000; further: % of control where 0% means no effect; nearly all actives have a fitted effect of over 60% in size
#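 Rab9 promoter-driven luciferase in stably transfected Huh7 cells; 1500 cells/well rested 2 h, exposed to compound in DMSO for 24 h at 37 °C, 5% CO2. Luminescence read 10 min after adding luciferase reagent at ambient temperature.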
# * = called active by the depositor; ? = inconclusive; . = not tested or not shown; [ ] = remark or other dose. An excerpt weighted towards active compounds, which were near 7.4% of everything screened. The call rests on the fitted dose curve; in most records, active means well fitted curve in the direction sought with a large enough effect; inconclusive means small, poorly fitted or top-dose-only effect, or another doubt; inactive means no such curve, though single readings can be large; an effect the other way counts as inactive or inconclusive. Potency means the concentration at half of the fitted maximal effect.
SMILES,NPC1 prom act,ELG1 genotoxic,FLuc modulator,SMN2 splice enh,Rab9 prom act
Cc1cc(/C=C2\C(=O)NC(=O)N(c3cccc(F)c3)C2=O)c(C)n1-c1ccc(C(=O)O)c(Cl)c1,-1%,-2%,-18%,.,0%
CCC(=O)Oc1ccc(C(=O)Nc2cccc(C(=O)c3ccccc3)c2)cc1,3%,-9%,17µM*,-25%,2%
O=C1NC(=O)N(c2ccccc2)C(=O)/C1=C\C=C\c1ccccc1,-3%,-15%,?,.,-19%
Clc1ccccc1Nc1ncnc(-n2cccc2)n1,2.8µM*,?,7.6µM*,?,3.5µM*
CC(=O)c1ccc(OC(=O)N(C)c2ccccc2)cc1,?,?,-18%,16µM*,?
O=C(Oc1ccc2ccccc2c1Cl)N1CCCC1,2.8µM*,2.1µM*,12µM*,13µM*,2µM*
Cc1nn(CC(C)C)c(Cl)c1C(=O)NC1CCC(C)CC1 (stereo not given),2.2µM*,9.2µM*,8.5µM*,.,4µM*
O=C(O)C(O)(c1ccc(-c2ccccc2)cc1)c1ccc(-c2ccccc2)cc1,.,.,.,-10%[9.22 µM],.
Cc1cnn(-c2cc(Oc3ccccc3)ncn2)c1,?,1.5µM*,17µM*,.,?
CN(C)C(=O)Oc1ccc2ccccc2c1Cl,14%,?,?,-24%,15%
CC[C@]1(O)CC(O[C@@H]2CC(N(C)C)C(O)C(C)O2)c2c(cc3c(c2O)C(=O)c2c(O)cccc2C3=O)C1C(=O)OC (stereo not given in full),.,.,.,0.79µM*,.
C[C@@H]1O[C@@H](O[C@H]2CC[C@]3(C=O)C4CC[C@]5(C)[C@@H](C6=CC(=O)OC6)CC[C@]5(O)[C@@H]4CC[C@]3(O)C2)[C@H](O)[C@H](O)[C@H]1O (stereo not given in full),.,.,.,-87%,.
[O-]/[N+](=C/c1cccnc1)c1ccc(Br)cc1,5.6µM*,?,-4%[2.3 µM],13µM*,2.8µM*
OCCNc1c2c(nc3ccccc13)CCCC2,-1%,-4%,3%,-17%,-10%
O=C1NC(=O)N(CC2CCCO2)C(=O)/C1=C/c1cccs1 (stereo not given),-1%,8%,?,.,-2%
CCCCNC(=O)Nc1ccc(C(O)(C(=O)OC)C(F)(F)F)cc1 (stereo not given),13%,16%,?,.,13%
CCN(CC)c1ccc(CNc2nc3ccccc3n2C)cc1,14%,3%,?,.,11%
CCC12CCN(CCc3ccc(F)cc3)CC1Oc1c(O)cccc12 (stereo not given),.,.,12%,.,.
CNC(=O)c1cccn(Cc2ccc(C(F)(F)F)cc2)c1=O,-14%,18µM*,0%,-8%,14%
COc1cc2c(cc1OC)[C@]13CC[N@+]4(C)CC5=CCO[C@H]6CC(=O)N2[C@@H]1C6[C@@H]5C[C@]34O (stereo not given in full),.,.,.,-2%[9.22 µM],.
CCOC(=O)Cn1cc(C(=O)c2ccccc2)c2ccccc21,-4%,-3%,-13%,.,0%
CN(C)c1ccc(NC(=O)c2sc3nc4c(cc3c2N)N2CCC4CC2)cc1,.,.,-8%,0%,.
CCOc1ccc(NCc2cccn2-c2nnc(N3CCC(C(=O)NCC(C)c4ccccc4)CC3)s2)cc1 (stereo not given),.,.,0%,-63%,.
O[C@H](CN1CC1)[C@@H](O)CN1CC1,.,.,.,-12%[9.22 µM],.
O=C1NC(=O)C(=Cc2ccc(Sc3ccccc3)o2)C(=O)N1,1%,?,24µM*,.,0%
SMILES,NPC1 prom act,ELG1 genotoxic,FLuc modulator,SMN2 splice enh,Rab9 prom act
N#CCc1ccccc1,.,.,.,0%,.
C=CCOC(=O)c1ccccc1N,1%,3%,-2%,-2%,2%
O=P(OCCCl)(OCCCl)OCCCl,.,.,.,2%,.
O=C(Nc1ccccc1Cl)OC1CN2CCC1CC2 (stereo not given),-1%,2%,-7%,.,-2%
O=c1[nH]c(O)c(N=Nc2ccc(SC(F)F)cc2)c(=O)[nH]1,23%,14%,2.4µM*,.,?
COc1cccc(NC(=O)CCc2nc(-c3ccc(C(C)(C)C)cc3)no2)c1,.,.,2.7µM*,-72%,.
CC(C)=C[C@H]1[C@@H](C(=O)OCc2cc3c(cc2Cl)OCO3)C1(C)C,.,.,.,-14%[9.22 µM],.
COc1ccc(C(=O)Nc2nnc(S(=O)(=O)N(CC(C)C)c3ccc(C)cc3)s2)cc1OC,.,.,8.5µM*,.,.
COC(=O)C12CC3=C[C@H](CC3=O)Cc3ccccc3[C@@H]1CNC2=O (stereo not given in full),.,.,.,-14%,.
c1ccc(CN2CCc3nc4ccccc4cc3C2)cc1,?,?,12µM*,.,?
CC(C)(C)c1ccc(C(=O)C2CCCN(Cc3ccon3)C2)cc1 (stereo not given),?,15%,17µM*,.,?
CC1CCN(C(=O)COC(=O)c2cn(C)c3ccccc23)CC1,-3%,7%,24µM*,.,-2%
CC(C)NC(=O)N1CCC2(CC1)CCN(C(=O)Oc1ccccc1)CC2,.,.,.,-36%,.
CN(C(=O)Oc1ccc(Cl)c2cccnc12)c1ccccc1,-2%,-3%,-8%,-16%,-1%
